# Measurements reported in the OligoGym collection.
# Target: GNAQ
# Experiment: pooled miR-30 sensor sort-seq; sequence = guide strand
# Conditions: shRNA
# Also: reference of the scale not given here.
row,Sequence,sensor-assay potency score (higher = more potent)
1,TACTCTTGCCACTCTCTCCTGT,0.305
2,TTGAGTGTGTCCATGGCTCTGA,0.188
3,TTTAAGAACAGAATAACCGAGG,-0.0655
4,TTGATAAACGTACTCTTGCCAC,-0.533
5,TCGTCTATCATAGCATTCCTGG,-1.02
6,TTGTATGGGATCTTGAGTGTGT,0.798
7,TTGTGCATGAGCCTTATTGTGC,-1.26

# Target: GNAT1
# Experiment: as above
# Conditions: shRNA
row,Sequence,sensor-assay potency score (higher = more potent)
1,TAGTCCGGGAAACAGATGCTGA,-1.24
2,TCCTTGATGATGATGTCGGTGA,-1.08
3,TTCGTCGTCCTCCACTAGCACC,-1.74
4,TTGAGTGTGGTCATGGCGCGTA,-0.473
5,TAGATCTCCTTCACGTCGCGCC,-0.148
6,TTCTTTTCCAGCTCCCTGGAGT,-0.257
7,TTGACGTTCTGCGTGTCGGTGG,0.245
8,TTTGACGTTCTGCGTGTCGGTG,-0.514
9,TAGCGGTGGTTGCAGATGCTGT,-1.65
10,TTGGGTCCATCGTAGTCCGGGA,-0.616
11,TGCACCTTGATGTAGTTGCCGG,-1.2
12,TAATCTTCATCTGCTTGACGAT,-0.376
